Experiments:
Assay in all cases: SELEX-seq (CSI, HT-SELEX, round 3); SELEX-seq: 1x PBS (10 mM phosphate, 137 mM NaCl, 2.7 mM KCl) pH 7.6, 2.5 mM DTT, 50 ng/ul poly dI-dC, 0.1% BSA, 50 nM biotinylated bZIP (1:3 with partner for heterodimers), 100 nM library, room temperature, 1 h, 3 rounds; high values mean tight binding
Details in all cases: protein: recombinant;recombinant; copies: 1;1; dsDNA, one strand shown
ATF3;CEBPG = target: T1, ATF3;CEBPG (Homo sapiens;Homo sapiens, UniProt P18847;P53567 77-150;52-130, |)
T1 sequence 1: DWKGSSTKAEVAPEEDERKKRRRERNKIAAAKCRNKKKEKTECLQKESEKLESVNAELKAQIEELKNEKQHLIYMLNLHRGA
T1 sequence 2: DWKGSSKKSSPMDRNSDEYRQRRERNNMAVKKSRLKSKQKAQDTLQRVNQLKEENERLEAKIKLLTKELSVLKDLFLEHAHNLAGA

ATF3;CEBPA = ATF3;CEBPA (Homo sapiens;Homo sapiens, UniProt P18847;P49715 77-150;273-345, |)
JUN;CEBPG = JUN;CEBPG (Homo sapiens;Homo sapiens, UniProt P05412;P53567 243-316;52-130, |)
JUN;CEBPA = JUN;CEBPA (Homo sapiens;Homo sapiens, UniProt P05412;P49715 243-316;273-345, |)
BATF3;CEBPG = target: T2, BATF3;CEBPG (Homo sapiens;Homo sapiens, UniProt Q9NR55;P53567 26-99;52-130, |)
T2 sequence 1: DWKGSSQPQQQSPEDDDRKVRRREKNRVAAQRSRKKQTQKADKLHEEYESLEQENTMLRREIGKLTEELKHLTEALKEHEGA
T2 sequence 2: T1 sequence 2

ATF3;ATF3 = target: T3, ATF3;ATF3 (Homo sapiens;Homo sapiens, UniProt P18847;P18847 77-150;77-150, |)
T3 sequence 1: T1 sequence 1
T3 sequence 2: T1 sequence 1

JUNB;CEBPA = JUNB;CEBPA (Homo sapiens;Homo sapiens, UniProt P17275;P49715 259-332;273-345, |)
BATF;CEBPG = target: T4, BATF;CEBPG (Homo sapiens;Homo sapiens, UniProt Q16520;P53567 17-90;52-130, |)
T4 sequence 1: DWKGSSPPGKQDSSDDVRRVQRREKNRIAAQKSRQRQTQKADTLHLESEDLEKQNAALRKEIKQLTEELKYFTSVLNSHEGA
T4 sequence 2: T1 sequence 2

BATF3;CEBPA = BATF3;CEBPA (Homo sapiens;Homo sapiens, UniProt Q9NR55;P49715 26-99;273-345, |)
FOSL1;CEBPG = target: T5, FOSL1;CEBPG (Homo sapiens;Homo sapiens, UniProt P15407;P53567 96-169;52-130, |)
T5 sequence 1: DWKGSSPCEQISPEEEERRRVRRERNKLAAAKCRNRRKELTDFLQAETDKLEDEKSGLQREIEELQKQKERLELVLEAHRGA
T5 sequence 2: T1 sequence 2

JUN;CEBPA, sequence (P05412 other isoform, or with tags, fused parts or gaps |, chain 1 of 2): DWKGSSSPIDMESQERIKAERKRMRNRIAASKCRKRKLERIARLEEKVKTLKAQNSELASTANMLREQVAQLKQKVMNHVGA
JUN;CEBPA, sequence (P49715 other isoform, or with tags, fused parts or gaps |, chain 2 of 2): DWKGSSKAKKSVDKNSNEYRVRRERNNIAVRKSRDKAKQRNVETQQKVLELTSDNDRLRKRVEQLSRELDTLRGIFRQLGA
JUNB;CEBPA, sequence (P17275 other isoform, or with tags, fused parts or gaps |, chain 1 of 2): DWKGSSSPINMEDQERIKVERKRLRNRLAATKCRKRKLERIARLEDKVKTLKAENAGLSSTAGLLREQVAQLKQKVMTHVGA
JUNB;CEBPA, sequence (P49715 other isoform, or with tags, fused parts or gaps |, chain 2 of 2): as the sequence (P49715 other isoform, or with tags, fused parts or gaps |, chain 2 of 2) above
BATF3;CEBPA, sequence (P49715 other isoform, or with tags, fused parts or gaps |): as the sequence (P49715 other isoform, or with tags, fused parts or gaps |, chain 2 of 2) above

Sequence | binding signal (ATF3;CEBPG) | binding signal (ATF3;CEBPA) | binding signal (JUN;CEBPG) | binding signal (JUN;CEBPA) | binding signal (BATF3;CEBPG) | binding signal (ATF3;ATF3) | binding signal (JUNB;CEBPA) | binding signal (BATF;CEBPG) | binding signal (BATF3;CEBPA) | binding signal (FOSL1;CEBPG)
ATGACGGAAT | 0.0128 relative CSI intensity (max = 1) | 0.105 relative CSI intensity (max = 1) | 0.0184 relative CSI intensity (max = 1) | 0.00425 relative CSI intensity (max = 1) | 0.00179 relative CSI intensity (max = 1) | 0.00639 relative CSI intensity (max = 1) | 0.00413 relative CSI intensity (max = 1) | 0.00661 relative CSI intensity (max = 1) |  | 
ATGACGCAAT | 1 relative CSI intensity (max = 1) | 0.754 relative CSI intensity (max = 1) | 1 relative CSI intensity (max = 1) | 0.7 relative CSI intensity (max = 1) | 0.954 relative CSI intensity (max = 1) | 0.0322 relative CSI intensity (max = 1) | 1 relative CSI intensity (max = 1) | 0.678 relative CSI intensity (max = 1) | 0.595 relative CSI intensity (max = 1) | 1 relative CSI intensity (max = 1)
ATGATGCAAT | 0.538 relative CSI intensity (max = 1) | 0.655 relative CSI intensity (max = 1) | 0.445 relative CSI intensity (max = 1) | 0.679 relative CSI intensity (max = 1) | 0.78 relative CSI intensity (max = 1) | 0.00513 relative CSI intensity (max = 1) | 0.927 relative CSI intensity (max = 1) | 0.553 relative CSI intensity (max = 1) | 0.725 relative CSI intensity (max = 1) | 0.498 relative CSI intensity (max = 1)
ATGACGTCAT | 0.268 relative CSI intensity (max = 1) | 1 relative CSI intensity (max = 1) | 0.705 relative CSI intensity (max = 1) | 1 relative CSI intensity (max = 1) | 0.108 relative CSI intensity (max = 1) | 1 relative CSI intensity (max = 1) | 0.0515 relative CSI intensity (max = 1) | 0.12 relative CSI intensity (max = 1) | 0.0986 relative CSI intensity (max = 1) | 0.43 relative CSI intensity (max = 1)
ATGACGTAAT | 0.53 relative CSI intensity (max = 1) | 0.606 relative CSI intensity (max = 1) | 0.246 relative CSI intensity (max = 1) | 0.286 relative CSI intensity (max = 1) | 0.306 relative CSI intensity (max = 1) | 0.196 relative CSI intensity (max = 1) | 0.144 relative CSI intensity (max = 1) | 0.22 relative CSI intensity (max = 1) | 0.226 relative CSI intensity (max = 1) | 0.318 relative CSI intensity (max = 1)
CCTGACGTCA | 0.0196 relative CSI intensity (max = 1) | 0.18 relative CSI intensity (max = 1) |  | 0.00973 relative CSI intensity (max = 1) | 0.00277 relative CSI intensity (max = 1) | 0.0945 relative CSI intensity (max = 1) | 0.00467 relative CSI intensity (max = 1) | 0.0162 relative CSI intensity (max = 1) | 0.00253 relative CSI intensity (max = 1) | 

From PMC5349851, “Combinatorial bZIP dimers display complex DNA-binding specificity landscapes”
